# According to PubChem BioAssay (Tox21):
# Unmarked numbers belong to inactive results. Inconclusive results are not listed. Where a call stands in place of a potency, no number is given. The source made the active and inactive calls. The call rests on the fitted dose curve; in most records, active means well fitted curve in the direction sought with a large enough effect in the repeat runs; inconclusive means weak or mixed curves; inactive means no such curve, though single readings can be large; an effect the other way counts as inactive or inconclusive.
# Legend:
# [1] = A CellTox Green Cytotoxicity Assay to monitor cytotoxicity in HepG2 cells - 0 hour (AID 1224882); further: nearly all actives have a fitted effect of over 35% in size; further: potency means the concentration at half of the fitted maximal effect
# Procedure, shortened: (§1)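 Cells and non-lytic dye reagent are dispensed together (600 HepG2 cells/well) and incubated 5 h before DMSO compound transfer. Kinetic fluorescence is then recorded in the same wells during 40 h at 37 C.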
# [2] = A CellTox Green Cytotoxicity Assay to monitor cytotoxicity in HepG2 cells - 32 hour (AID 1224883); further: nearly all actives have a fitted effect of over 50% in size; further: potency means the concentration at half of the fitted maximal effect
# Procedure, shortened: as §1
# [3] = A CellTox Green Cytotoxicity Assay to monitor cytotoxicity in HEK293 cells - 8 hour (AID 1224884); further: nearly all actives have a fitted effect of over 35% in size; further: potency means the concentration at half of the fitted maximal effect
# Procedure, shortened: (§2)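 Cells (HEK293, 600/well) and dye reagent are dispensed together. After 5 h at 37 C, 23 nL compound is pinned in. Plates stay at 37 C for 40 h with fluorescence read at 0h, 8h, 16h, 24h, 32h and 40h.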
# [4] = qHTS RealTime-Glo MT Cell Viability Assay in HepG2 cells - 16 hour (AID 1224885); further: nearly all actives have a fitted effect of over 50% in size
# Procedure, shortened: (§3)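 Tox21 10K library screened in qHTS format on HepG2 cells carrying RealTime-Glo reagents. Compounds were added after a 5 h preincubation, and the luminescent signal from continuous culture was measured repeatedly during 40 h treatment.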
# [5] = qHTS RealTime-Glo MT Cell Viability Assay in HEK293 cells - 24 hour (AID 1224886); further: top concentration of the series differs between compounds; nearly all actives have a fitted effect of over 50% in size
# Procedure, shortened: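 Luminescence generated by NanoLuc from substrate produced by living HEK293 cells served as the viability signal. Each value reflects the reading at its stated time point during continuous 40 h compound exposure at 37 C.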
# [6] = qHTS RealTime-Glo MT Cell Viability Assay in HEK293 cells - 8 hour (AID 1224887); further: top concentration of the series differs between compounds; nearly all actives have a fitted effect of over 50% in size
# Procedure, shortened: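 Real-time viability in HEK293: signal arises when living cells convert a prosubstrate for NanoLuc in the medium, so luminescence tracks viable cell number. Compound (23 nL, DMSO) added 5 h post-seeding; kinetic reads at 0–40 h, 37 C.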
# [7] = A CellTox Green Cytotoxicity Assay to monitor cytotoxicity in HEK293 cells - 16 hour (AID 1224888); further: nearly all actives have a fitted effect of over 35% in size; further: potency means the concentration at half of the fitted maximal effect
# Procedure, shortened: as §2
# [8] = qHTS RealTime-Glo MT Cell Viability Assay in HepG2 cells - 0 hour (AID 1224889); further: nearly all actives have a fitted effect of over 50% in size
# Procedure, shortened: as §3
# [9] = qHTS assay to identify small molecule antagonists of the estrogen receptor alpha (ER-alpha) signaling pathway using the BG1 cell line in the presence of 0.1 nM 17-beta-estradiol - cell viability counter screen (AID 1259241); further: nearly all actives have a fitted effect of over 40% in size; further: potency means the concentration at half of the fitted maximal effect
# Procedure, shortened: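 In this screen, hormone-deprived VM7Luc4E2 cells were seeded at 4,000 per well, dosed with compound and 0.1 nM estradiol final, and incubated 22 hr at 37C and 5% CO2; fluorogenic live-cell protease signal reported viability.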
# [10] = A CellTox Green Cytotoxicity Assay to monitor cytotoxicity in HepG2 cells - 8 hour (AID 1224890); further: nearly all actives have a fitted effect of over 45% in size
# Procedure, shortened: as §1
smiles,measurement,setting,value
O=C(O)CN(CCN(CC(=O)O)CC(=O)O)CC(=O)O,Potency,[1],1740 nM (active)
same,Potency,[2],1740 nM (active)
same,Potency,[3],1960 nM (active)
same,"activity change, negative = cytotoxic",[4],-5.14% [at 2.72 µM]
same,"activity change, negative = cytotoxicity",[5],5.68% [at 2.72 µM]
same,"activity change, negative = cytotoxicity",[6],-1.21% [at 2.72 µM]
same,Potency,[7],1960 nM (active)
same,"activity change, negative = cytotoxicity",[8],-5.49% [at 2.72 µM]
same,"activity change, negative = cytotoxicity",[9],-6% [at 3.27 µM]
C=CCCC(=O)/C=C/C1C(C)=CCCC1(C)C (stereo not given),Potency,[1],inactive
same,Potency,[2],inactive
same,Potency,[3],inactive
same,Potency,[4],inactive
same,Potency,[5],inactive
same,Potency,[6],inactive
same,Potency,[8],inactive
same,Potency,[10],inactive
same,Potency,[9],inactive
CCCC1CCC(=O)CC1,Potency,[1],inactive
same,Potency,[2],inactive
same,Potency,[3],inactive
same,Potency,[4],inactive
same,Potency,[5],inactive
same,Potency,[7],inactive
same,Potency,[8],inactive
same,Potency,[9],inactive
Cc1cccc(C(=O)O)c1O,Potency,[1],inactive
same,Potency,[2],inactive
same,Potency,[3],inactive
same,Potency,[4],inactive
same,Potency,[5],inactive
same,Potency,[7],inactive
same,Potency,[8],inactive
same,Potency,[10],inactive
same,Potency,[9],inactive
COC(=O)c1ccccc1OC,Potency,[1],inactive
same,Potency,[2],inactive
same,Potency,[3],inactive
same,Potency,[4],inactive
same,Potency,[5],inactive
same,Potency,[8],inactive
same,Potency,[10],inactive
same,Potency,[9],inactive
C[C@@H](O)[C@H](N)C(=O)O,cytotoxicity,[1],7.45% [at 15.8 µM]
same,cytotoxicity increase,[2],4.24% [at 15.8 µM]
same,cytotoxicity increase,[3],-5.26% [at 15.8 µM]
same,"activity change, negative = cytotoxic",[4],-0.0796% [at 15.8 µM]
same,"activity change, negative = cytotoxicity",[5],0.683% [at 15.8 µM]
same,activity change,[7],"-2.81% [at 15.8 µM, stronger effect = higher value]"
same,"activity change, negative = cytotoxicity",[8],0.322% [at 15.8 µM]
same,cytotoxicity increase,[10],6.73% [at 15.8 µM]
same,"activity change, negative = cytotoxicity",[9],-3.81% [at 19 µM]
CC(=O)CC(=O)Nc1ccc(S(=O)(=O)O)cc1,Potency,[1],inactive
same,Potency,[2],inactive
same,Potency,[3],inactive
same,Potency,[4],inactive
same,Potency,[5],inactive
same,Potency,[7],inactive
same,Potency,[8],inactive
same,Potency,[10],inactive
CNc1ccc([N+](=O)[O-])cc1,Potency,[1],inactive
same,Potency,[2],inactive
same,Potency,[3],inactive
same,Potency,[4],inactive
same,Potency,[5],inactive
same,Potency,[7],inactive
same,Potency,[8],inactive
same,Potency,[10],inactive
same,Potency,[9],43400 nM (active)
C[Si](Cl)(c1ccccc1)c1ccccc1,Potency,[1],inactive
same,Potency,[2],inactive
same,Potency,[3],inactive
same,Potency,[4],inactive
same,Potency,[7],inactive
same,Potency,[8],inactive
same,Potency,[10],inactive
[Cl][Pt-2]([Cl])([Cl])[Cl],Potency,[1],inactive
same,Potency,[2],inactive
same,Potency,[3],inactive
same,Potency,[4],inactive
same,Potency,[6],inactive
same,Potency,[7],inactive
same,Potency,[8],inactive
same,Potency,[10],inactive
same,Potency,[9],inactive
O=C(O)O,cytotoxicity,[1],0.722% [at 6.97 µM]
same,cytotoxicity increase,[2],-9.49% [at 6.97 µM]
same,cytotoxicity increase,[3],-0.487% [at 6.97 µM]
same,"activity change, negative = cytotoxicity",[5],-0.471% [at 6.97 µM]
same,"activity change, negative = cytotoxicity",[6],1.73% [at 6.97 µM]
same,activity change,[7],"1.05% [at 6.97 µM, stronger effect = higher value]"
same,"activity change, negative = cytotoxicity",[8],-3.52% [at 6.97 µM]
COc1cc(/C=C/c2ccccc2)oc(=O)c1,Potency,[1],inactive
same,Potency,[2],inactive
same,Potency,[3],inactive
same,Potency,[4],inactive
same,Potency,[6],inactive
same,Potency,[7],inactive
same,Potency,[8],inactive
same,Potency,[9],inactive
